A short description of assay [1]: antimalarial activity against Dd2 strain (AID 2302;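 active means growth inhibition above 50% at the single 2 µM test dose, taken to imply half-maximal potency below 2 µM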;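 further: 0% = DMSO untreated growth and 100% = chloroquine plus artemisinin killed control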). The conditions noted are these: P. falciparum Dd2 in RBCs, LDH growth readout, 72 h; at 2 µM; hits give high values.
A short description of assay [2]: HepG2 cytotoxicity, primary screen, cytotoxicity control for P. falciparum antimalarial project, cell-based, ATP luminescence (AID 2303;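 active means inhibition above 50%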;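 further: 0% = DMSO wells and 100% = digitonin-killed cells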). The conditions noted are these: HepG2 viability, 24-48 h, at 10 µM, hits give high values.
For assay [3], the target named is L-lactate dehydrogenase (Plasmodium falciparum (isolate CDC / Honduras)) (UniProt Q27743). The assay is described as follows: PfLDH activity inhibition – cell lysate, 3D7 strain, counter-screen for P. falciparum growth inhibition project (AID 2304).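 Further: 0% = vehicle and 100% = reference inhibitor.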 The conditions noted are these: P. falciparum 3D7 crude extract, LDH APAD/NBT absorbance; at 2 µM; hits give high values. In general terms: A counterscreen serves to expose hits that act by an unwanted route or on another target.

A short description of assay [4]: inhibition of 3D7 malaria parasite growth – strain 3D7 (AID 2306).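 Further: 0% = DMSO wells and 100% = chloroquine plus artemisinin control wells.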 The following applies: P. falciparum 3D7 erythrocytic growth, LDH absorbance, 72 h; at 2 µM; hits give high values.
The target in assay [5] is Calcium-dependent protein kinase 1 (Plasmodium falciparum (isolate 3D7)) (UniProt P62344). The assay is described as follows: PfCDPK1 kinase inhibitors, biochemical, TCAMS library (AID 1159585; cut-off not given, nearly all actives have IC50 up to about 0.98 µM;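 further: inhibitors leave more ATP so luminescence rises with inhibition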). The following applies: recombinant PfCDPK1, Kinase-Glo ATP depletion luminescence. (Kinase-Glo measures the ATP left after a reaction by luminescence.)
Assay [6] deals with Plasmodium falciparum protein kinase 6 (PK6, PF3D7_1337100) (UniProt Q8IDW1). The assay is described as follows: PfPK6 kinase inhibitors, biochemical, TCAMS library (AID 1159586). The following applies: recombinant PfPK6, Kinase-Glo ATP depletion luminescence.
Assay [7] concerns the target Protein kinase 7 (PK7), Plasmodium falciparum 3D7 (PF3D7_0213400) (UniProt Q7YTF7). The assay is described as follows: inhibition of Plasmodium PK7 catalytic activity – biochemical, TCAMS antimalarial set, Kinase-Glo luminescence (AID 1159587). The conditions noted are these: recombinant PfPK7, Kinase-Glo ATP depletion luminescence.
For assay [8], the target named is Calcium-dependent protein kinase 4 (Plasmodium falciparum (isolate 3D7)) (UniProt Q8IBS5). The assay is described as follows: PfCDPK4 kinase inhibitors, biochemical, TCAMS library (AID 1159588; cut-off not given, nearly all actives have IC50 up to about 0.91 µM). The conditions noted are these: recombinant PfCDPK4, Kinase-Glo ATP depletion luminescence.

Molecules are shown by their SMILES. Values without a mark were called inactive. For some of these results: Entries with a potency or affinity are not part of this list. The source made the active and inactive calls. Unless noted, how the calls were made is not given here.

Sequence of Protein kinase 7 (PK7), Plasmodium falciparum 3D7 (PF3D7_0213400) (Q7YTF7 1-343): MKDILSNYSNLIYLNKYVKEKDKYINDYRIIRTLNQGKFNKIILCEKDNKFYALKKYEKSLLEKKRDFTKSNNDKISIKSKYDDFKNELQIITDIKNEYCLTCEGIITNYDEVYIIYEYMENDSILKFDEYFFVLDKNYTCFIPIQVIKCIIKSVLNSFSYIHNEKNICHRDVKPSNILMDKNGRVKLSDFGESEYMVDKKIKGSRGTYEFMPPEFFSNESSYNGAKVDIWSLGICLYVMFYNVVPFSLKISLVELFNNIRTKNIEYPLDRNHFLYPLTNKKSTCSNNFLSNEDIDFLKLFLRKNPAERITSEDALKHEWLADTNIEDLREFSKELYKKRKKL
Sequence of Calcium-dependent protein kinase 4 (Plasmodium falciparum (isolate 3D7)) (Q8IBS5 whole entry, looked up): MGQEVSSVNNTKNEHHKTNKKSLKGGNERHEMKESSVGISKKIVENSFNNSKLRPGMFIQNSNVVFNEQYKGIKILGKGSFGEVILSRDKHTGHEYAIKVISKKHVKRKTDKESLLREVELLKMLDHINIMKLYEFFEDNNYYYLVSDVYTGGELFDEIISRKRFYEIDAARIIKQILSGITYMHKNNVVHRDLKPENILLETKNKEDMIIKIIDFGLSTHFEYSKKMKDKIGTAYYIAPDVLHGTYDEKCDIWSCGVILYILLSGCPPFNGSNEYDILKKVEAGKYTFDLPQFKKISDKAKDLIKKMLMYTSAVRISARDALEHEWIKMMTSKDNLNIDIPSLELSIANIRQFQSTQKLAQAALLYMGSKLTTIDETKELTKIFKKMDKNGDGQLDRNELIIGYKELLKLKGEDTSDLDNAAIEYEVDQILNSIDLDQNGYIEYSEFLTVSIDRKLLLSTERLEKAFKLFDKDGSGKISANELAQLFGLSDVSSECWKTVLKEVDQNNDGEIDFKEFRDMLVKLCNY
Sequence of Calcium-dependent protein kinase 1 (Plasmodium falciparum (isolate 3D7)) (P62344 whole entry, looked up): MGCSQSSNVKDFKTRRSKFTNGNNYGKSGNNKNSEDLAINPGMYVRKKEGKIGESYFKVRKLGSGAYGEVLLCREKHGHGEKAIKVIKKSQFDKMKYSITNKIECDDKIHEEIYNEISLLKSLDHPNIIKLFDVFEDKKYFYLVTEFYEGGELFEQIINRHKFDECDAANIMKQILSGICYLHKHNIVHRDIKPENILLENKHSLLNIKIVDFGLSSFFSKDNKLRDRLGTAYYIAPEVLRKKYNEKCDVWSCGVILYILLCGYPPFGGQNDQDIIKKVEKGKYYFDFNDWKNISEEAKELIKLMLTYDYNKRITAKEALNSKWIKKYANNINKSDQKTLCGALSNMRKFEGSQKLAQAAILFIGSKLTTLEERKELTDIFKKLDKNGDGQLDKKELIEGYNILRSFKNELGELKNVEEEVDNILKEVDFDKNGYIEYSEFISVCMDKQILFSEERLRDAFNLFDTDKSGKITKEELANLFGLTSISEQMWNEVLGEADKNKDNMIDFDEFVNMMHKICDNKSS
Sequence of L-lactate dehydrogenase (Plasmodium falciparum (isolate CDC / Honduras)) (Q27743 whole entry, looked up): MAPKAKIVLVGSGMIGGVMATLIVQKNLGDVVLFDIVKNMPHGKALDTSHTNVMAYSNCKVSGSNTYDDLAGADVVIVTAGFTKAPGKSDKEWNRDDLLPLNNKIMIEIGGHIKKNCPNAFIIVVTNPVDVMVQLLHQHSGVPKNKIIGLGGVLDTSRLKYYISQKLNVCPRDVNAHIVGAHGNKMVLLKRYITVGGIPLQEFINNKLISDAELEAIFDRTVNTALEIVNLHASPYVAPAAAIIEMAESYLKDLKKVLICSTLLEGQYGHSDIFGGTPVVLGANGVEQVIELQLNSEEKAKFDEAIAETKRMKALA
Sequence of Plasmodium falciparum protein kinase 6 (PK6, PF3D7_1337100) (Q8IDW1 1-305): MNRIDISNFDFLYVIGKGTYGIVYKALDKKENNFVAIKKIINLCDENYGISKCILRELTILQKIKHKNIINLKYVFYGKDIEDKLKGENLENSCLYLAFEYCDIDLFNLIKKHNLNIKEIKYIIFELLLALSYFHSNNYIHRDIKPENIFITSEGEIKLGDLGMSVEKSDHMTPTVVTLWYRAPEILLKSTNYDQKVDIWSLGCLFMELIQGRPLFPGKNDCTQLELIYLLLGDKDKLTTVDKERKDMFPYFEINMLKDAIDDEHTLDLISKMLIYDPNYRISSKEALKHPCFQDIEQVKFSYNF

For orientation: inhibition means the drop in the measured response relative to a control, in per cent. For the compound `Cc1cccc(CN2CCCN(Cc3cccc(C(=O)Nc4ccc(C(C)(C)C)cc4)c3)CC2)c1`, the growth inhibition in assay [1] is 40%; in assay [4], 89% (active). Moreover, the inhibition in assay [2] is 98% (active); in assay [3] it was 4%. The outcome in assay [5], in assay [6], in assay [7] and in assay [8] was inactive.

In the case of `CC(C)C[C@H](NC(=O)c1cc2ccccc2s1)C(=O)N[C@H]1CCN(Cc2ccc(I)c(OC3CCN(C)C3)c2)C1` (stereo not given in full), the growth inhibition in assay [1] is 95% (active); in assay [4], 100% (active). Moreover, the values for the inhibition in assay [2] and in assay [3] were 99% (active) and 4%, respectively. Also, the result in assay [5], in assay [6], in assay [7] and in assay [8] was inactive.

For `COC(=O)Cn1c(C2CCN(CC3CCN(C(=O)/C=C/c4ccc(Cl)c(Cl)c4)CC3)CC2)nc2ccccc21`, the growth inhibition in assay [1] is 2%; in assay [4], 86% (active). Besides, the inhibition in assay [2] is 19%; in assay [3] it was -1%. For the same compound, the outcome in assay [5], in assay [6], in assay [7] and in assay [8] was inactive.

`FC(F)(F)c1ccc2nc(-c3ccc(-c4cccc(CN5CCC(CCN6CCCCC6)CC5)c4)cc3)[nH]c2c1`: the growth inhibition in assay [1] is 96% (active); in assay [4], 101% (active). Moreover, the inhibition was 100% (active) in assay [2] and -5% in assay [3]. For the same compound, the outcome in assay [5], in assay [6], in assay [7] and in assay [8] was inactive.

In the case of `COc1cc(CN2CCC(N3CCc4cc(NC(=O)c5cc(C)on5)ccc43)C2)ccc1F` (stereo not given), the growth inhibition in assay [1] is 96% (active); in assay [4] it was 91% (active). Besides, the inhibition in assay [2] was 1%; in assay [3] it was 0%. The outcome in assay [5], in assay [6], in assay [7] and in assay [8] was inactive.

`c1ccc2c(Nc3ccc(Cc4ccc(Nc5c6ccccc6nc6ccccc56)cc4)cc3)c3ccccc3nc2c1`: the growth inhibition in assay [1] and in assay [4] was 101% (active) each time. Also, the inhibition in assay [2] was 93% (active); in assay [3] it was 7%. The result in assay [5], in assay [6], in assay [7] and in assay [8] was inactive.

Consider `O=[N+]([O-])c1ccc(Nc2nc(NCc3ccccc3)nc(NN=Cc3ccccc3[N+](=O)[O-])n2)cc1`, for which the growth inhibition in assay [1] is 99% (active); in assay [4], 101% (active). Further, the inhibition in assay [2] was 18%; in assay [3], -9%. The outcome in assay [5], in assay [6], in assay [7] and in assay [8] was inactive.

For the compound `COc1ccc(-c2ccc(NC(=O)c3ccccc3)cc2)cc1CN1CCCN(C)CC1`, the growth inhibition was 17% in assay [1] and 92% (active) in assay [4]. The inhibition in assay [2] is 24%; in assay [3] it was 3%. The outcome in assay [5], in assay [6], in assay [7] and in assay [8] was inactive.

As for `C=CCC(C)n1ncc2c3c(N)nc(N)nc3ccc21` (stereo not given), the growth inhibition in assay [1] was 95% (active); in assay [4], 93% (active). In addition, the inhibition in assay [2] was 66% (active); in assay [3], -3%. For the same compound, the outcome in assay [5], in assay [6], in assay [7] and in assay [8] was inactive.

Take `CC(C)Oc1cc2c(cc1NS(=O)(=O)c1ccc(-c3ccc(Cl)cc3)cc1F)CCN(C)CC2`: the growth inhibition in assay [1] is 2%; in assay [4] it was 88% (active). The inhibition was 29% in assay [2] and -1% in assay [3]. The result in assay [5], in assay [6], in assay [7] and in assay [8] was inactive.

Regarding `CCOc1cc(C(=O)N[C@@H](Cc2ccccc2)[C@H](O)CNCc2cccc(OC)c2)cc(N2CCCCS2(=O)=O)c1`, the growth inhibition in assay [1] is 94% (active); in assay [4], 97% (active). In addition, the inhibition in assay [2] and in assay [3] was 3% each time. For the same compound, the outcome in assay [5], in assay [6], in assay [7] and in assay [8] was inactive.

As for `Cc1nn(CC(C)C)c2sc(C(=O)Nc3nc(-c4ccccn4)cs3)cc12`, the growth inhibition in assay [1] is 67% (active); in assay [4] it was 96% (active). For the same compound, the inhibition was 29% in assay [2] and 1% in assay [3]. The result in assay [5], in assay [6], in assay [7] and in assay [8] was inactive.

For `CCOC(=O)C1=C(C)NC(Cn2ccnc2)=C(C(=O)OCC)C1c1ccc(C(C)(C)C)cc1` (stereo not given), the growth inhibition was 33% in assay [1] and 100% (active) in assay [4]. The inhibition was 8% in assay [2] and -10% in assay [3]. The outcome in assay [5], in assay [6], in assay [7] and in assay [8] was inactive.

For the compound `O=C(NOCCCCOc1ccc(Cl)c(Cl)c1)c1ccccc1`, the growth inhibition in assay [1] was 1%; in assay [4], 98% (active). The inhibition in assay [2] is 2%; in assay [3] it was 3%. For the same compound, the result in assay [5], in assay [6], in assay [7] and in assay [8] was inactive.

Regarding `COc1cccc(NC(=O)Nc2cc(C)nc3ccccc23)c1`, the results for the growth inhibition in assay [1] and in assay [4] were 48% and 100% (active), respectively. The inhibition was 2% in assay [2] and -1% in assay [3]. Moreover, the result in assay [5], in assay [6], in assay [7] and in assay [8] was inactive.

With `COc1cc(NC(=O)Nc2ccnc3ccccc23)cc(OC)c1`, the figures for the growth inhibition in assay [1] and in assay [4] were 34% and 98% (active), respectively. Besides, the inhibition is 11% in assay [2] and -6% in assay [3]. Moreover, the result in assay [5], in assay [6], in assay [7] and in assay [8] was inactive.

Consider `O=C(Cc1cnc[nH]1)Nc1cccc(-c2cccc(-c3nc4ccc(F)cc4[nH]3)c2)c1`, for which the figures for the growth inhibition in assay [1] and in assay [4] were 97% (active) and 101% (active), respectively. The inhibition in assay [2] was 21%; in assay [3], 2%. The outcome in assay [5], in assay [6], in assay [7] and in assay [8] was inactive.

On to `C[C@H](NCCC1CCC(NC(=O)N[C@H](C)C(O)(c2ccccc2)c2ccccc2)CC1)c1cccc2ccccc12` (stereo not given in full), for which the values for the growth inhibition in assay [1] and in assay [4] were 58% (active) and 86% (active), respectively. The inhibition in assay [2] is 43%; in assay [3] it was -2%. Further, the outcome in assay [5], in assay [6], in assay [7] and in assay [8] was inactive.

Turning to `CC(C)COc1ccc2ccccc2c1CNCCCCCCNCc1c(OCC(C)C)ccc2ccccc12`, the growth inhibition is 95% (active) in assay [1] and 90% (active) in assay [4]. The inhibition in assay [2] is 99% (active); in assay [3] it was 2%. Also, the outcome in assay [5], in assay [6], in assay [7] and in assay [8] was inactive.

For the compound `COc1ccc2c(NN=Cc3cccnc3)cc(C)nc2c1`, the growth inhibition in assay [1] was 12%; in assay [4], 85% (active). The inhibition was -4% in assay [2] and -2% in assay [3]. Moreover, the outcome in assay [5], in assay [6], in assay [7] and in assay [8] was inactive.

These data come from PubChem BioAssay.
